# PubChem BioAssay AID602393 (Broad Institute, 2012)
# Among all 350,000 compounds or so, about 7,000 (2%) were called active. This excerpt belongs to a sample that is enriched for actives. Unmarked numbers belong to inactive results. No stated cut-off is given here; in the data, active means activation above about 40%; inconclusive means no clear call, values can overlap the other calls; inactive means below that.
# Assay: raisers of Bmi1 knock-in reporter signal – mouse ES cells, Bmi1 luciferase knock-in, single point, esBAF inhibitor project, primary screen (AID 602393);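 further: 0% = median of the plate's neutral control wells and 100% = double that signal; a rise in the Bmi1 reporter signal indicates esBAF inhibition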
# Conditions: 24 h, at 12.5 µM, stronger effect = higher value, 100% = twice the neutral-well signal
row,SMILES,reporter increase
1,COc1ccc(NC(=O)N(C)C[C@@H]2OCc3ccccc3-c3c(n(C)c4ccccc34)C(=O)N([C@H](C)CO)C[C@H]2C)cc1,-4.05%
2,Cc1c(CCC(=O)O)c(=O)oc2cc(OCc3ccc(Br)cc3)ccc12,14.3%
3,O=C(c1ccc(Cl)cc1)c1cnc(Nc2ccccc2)s1,70% (active)
4,C[C@@H]1CN([C@@H](C)CO)C(=O)c2cc(NC(=O)c3ccncc3)ccc2O[C@@H]1CN(C)S(C)(=O)=O,0.579%
5,O=C(NCc1ccccc1)c1cccc(NC(=O)C2CCCCC2)c1,-4.78%
6,COc1ccccc1CNC(=O)C[C@@H]1C[C@H]2c3cc(NC(=O)CN(C)C)ccc3O[C@H]2[C@@H](CO)O1,0.071%
7,Cc1ccccc1OCC(=O)Nc1nnc(S(=O)(=O)N2CCCC2)s1,1.57%
8,Cc1ccc(C)c(NC2=NCC(=O)N2c2ccc3c(c2)OCCO3)c1,47.5% (active)
9,CCCNC(=O)C[C@H]1C[C@@H]2c3cc(NC(=O)c4ccc5c(c4)OCO5)ccc3O[C@@H]2[C@@H](CO)O1,0.264%
10,CCN(CC)C(=O)C1=C(C)N(Cc2ccc(OC)cc2)C(=O)C(CC(=O)NCc2ccco2)C1 (stereo unspecified),-3.89%
11,COc1ccc(C2CC(c3cccc(OC)c3)=NN2c2ccc(S(N)(=O)=O)cc2)cc1 (stereo unspecified),4.76%
12,Fc1ccccc1COc1cccc2cccnc12,45.7% (active)
13,CSc1ccccc1NC(=O)c1cc(Cl)sc1Cl,-9.78%
14,COc1ccc(-c2noc(CCC(=O)N3CCN(c4cccc(C)c4)CC3)n2)cc1,-6.31%
15,C[C@@H]1CCCCO[C@H](CN(C)Cc2ccc3c(c2)OCO3)[C@@H](C)CN([C@H](C)CO)C(=O)c2cc(N(C)C)ccc2O1,0.519%
16,C[C@@H]1CCCCO[C@H](CN(C)C(=O)Cc2ccccc2)[C@@H](C)CN([C@@H](C)CO)C(=O)c2cc(NC(=O)c3ccccc3)ccc2O1,-0.116%
17,COc1ccc(C(=O)NC2CC(C)(C)NC(C)(C)C2)cc1OC,0.227%
18,COc1cccc(NC(=O)CC2C(=O)NCCN2C(=S)Nc2ccc(F)cc2)c1 (stereo unspecified),3.78%
19,COc1cccc(C(=O)Nc2cc3c(cc2Br)OCCCO3)c1,82% (active)
20,CCOC(=O)C1CCCN(C(=O)c2cncc(Br)c2)C1 (stereo unspecified),-6.09%
21,C/C=C/c1cnc2c(c1)C(=O)N([C@H](C)CO)C[C@H](C)[C@@H](CN(C)S(=O)(=O)c1ccccc1F)O2,0.934%

row,SMILES,reporter increase
1,O=C(c1cc(COc2ccc(F)c(F)c2)on1)N1CCOCC1,37.7%
2,O=C(COC(=O)c1ccc(F)cc1)NCCCc1ccccc1,-1.61%
3,COc1ccc(C(=O)Nc2nncs2)c(OC)c1,72.1% (active)
4,COc1ccc2c(Cl)c(-c3nnco3)sc2c1,8.57%
5,COc1ccc(-c2cnc3c(c2)C(=O)N([C@@H](C)CO)C[C@@H](C)[C@H](CN(C)C(=O)C2CCCCC2)O3)cc1,2.07%
6,Cn1cnc(CCNC(=O)C[C@@H]2CC[C@@H]3[C@H](COC[C@@H](O)CN3C(=O)Nc3ccccc3)O2)c1,-3.44%
7,COc1cccc(C(=O)Nc2nnc(S(=O)(=O)N(C)c3ccccc3)s2)c1,3.61%
8,O=C(O)c1cc([N+](=O)[O-])c(Nc2cccc3ccccc23)c([N+](=O)[O-])c1,15.6%
9,C[C@H](CO)N1C[C@H](C)[C@@H](CN(C)C)OCCCC[C@H](C)Oc2ccc(NC(=O)C3CCCCC3)cc2C1=O,-0.46%
10,COCC(=O)N(C)C[C@@H]1Oc2cc(C3=CCCC3)ccc2S(=O)(=O)N([C@@H](C)CO)C[C@H]1C,0.332%
11,CCCn1c(=N)n(CC(=O)c2ccc(Cl)c(Cl)c2)c2ccccc21,3.54%
12,C[C@@H]1CN([C@H](C)CO)C(=O)c2cc(NC(=O)c3ccncc3)ccc2O[C@H]1CN(C)C(=O)Nc1ccc(C(F)(F)F)cc1,8.53%
13,COC(=O)N(C)C[C@H]1OCc2ccccc2-c2ccccc2C(=O)N([C@@H](C)CO)C[C@H]1C,5.99%
14,O=C(C[C@@H]1CC[C@@H]2[C@H](COC[C@@H](O)CN2Cc2cc(F)cc(F)c2)O1)NCc1cccc(F)c1,4.76%
15,CC(C)c1nc2cc(C(=O)NC(C)c3cnn(C)c3)ccc2o1 (stereo unspecified),3.1%
16,COCC#Cc1cnc2c(c1)C(=O)N([C@H](C)CO)C[C@@H](C)[C@@H](CN(C)C(=O)Nc1cccc(F)c1)O2,-0.578%
17,CCC(=O)N1C[C@@H](C)[C@@H](OC)CN(C)C(=O)c2ccc(NC(=O)Nc3ccccc3)cc2OC[C@H]1C,0.261%
18,C[C@H]1CCCCO[C@@H](CN(C)Cc2ccc(C(=O)O)cc2)[C@@H](C)CN([C@@H](C)CO)C(=O)c2cc(NS(C)(=O)=O)ccc2O1,-4.29%
19,COc1ccccc1-c1cc2nc(NCc3cccc(Cl)c3)ccn2n1,-5.22%
20,C[C@@H]1CN([C@@H](C)CO)C(=O)c2cc(NS(=O)(=O)c3ccccc3)ccc2O[C@H]1CN(C)S(=O)(=O)c1ccc(Cl)cc1,11.7%
21,O=C(C[C@H]1C=C[C@H](NC(=O)Nc2ccc(C(F)(F)F)cc2)[C@@H](CO)O1)NCCN1CCCC1,3.94%

row,SMILES,reporter increase
1,CC(C)Cc1cc(C(=O)Nc2cc(Br)ccc2O)no1,30.6%
2,C[C@@H]1CCCCO[C@@H](CN(C)C(=O)NC2CCCCC2)[C@H](C)CN([C@@H](C)CO)C(=O)c2cc(NC(=O)Nc3ccc(F)cc3)ccc2O1,3.77%
3,COc1ccc(NC(=O)N2C[C@H](O)COC[C@@H]3O[C@@H](CC(=O)NCc4ccccc4OC)CC[C@H]32)cc1,2.12%
4,COc1ccc(CNC(=O)c2ccc3oc(C(C)C)nc3c2)cc1,47.5% (active)
5,COc1ccc(C(=O)CCc2ccccc2O)c(OC)c1,92.4% (active)
6,O=C(Nc1cccc(C(=O)O)c1)/C(=C\c1ccccc1)NC(=O)c1ccc(Br)o1,-2.41%
7,COc1ccc(C2=Nc3ccccc3NC(=O)C2N(C(=O)c2cc3ccccc3[nH]2)c2ccccc2)cc1 (stereo unspecified),47.8% (active)
8,CCCNC(=O)NC[C@H]1[C@H](c2ccc(C3=CCCCC3)cc2)[C@H](CO)N1C(C)=O,-2.67%
9,C[C@H](O)C#Cc1cnc2c(c1)C(=O)N([C@H](C)CO)C[C@H](C)[C@H](CN(C)C(=O)c1ccc(F)cc1)O2,0.158%
10,CCn1nccc1C(=O)Nc1ccc(Cl)c(Cl)c1,61.9% (active)
11,NS(=O)(=O)c1ccc(Nc2nc(-c3ccccc3)cs2)cc1,47.4% (active)
12,Cc1ccccc1CSc1nnc(-c2cccnc2)n1N,17.5%
13,Cc1ccc(S(=O)(=O)Nc2cccc3c2O[C@@H](CN(C)C(=O)Nc2ccccc2)[C@H](C)CN([C@@H](C)CO)C3=O)cc1,-4.19%
14,CC(=O)c1ccc(NC(=O)c2sc3nc4n(c(=O)c3c2C)CCCCC4)cc1,56.1% (active)
15,COc1ccc(-c2ccc([C@@H]3[C@@H](CO)N4CCCCN(C(=O)NC(C)C)C[C@H]34)cc2)cc1,-0.595%
16,CCCOC1CCCN(C(=O)c2cc(COc3cncc(Cl)c3)on2)C1 (stereo unspecified),66.1% (active)
17,CCOC(=O)c1c(N)nn(C(=O)c2ccccc2)c1-c1ccccc1,-1.4%
18,OCCCN1c2ccccc2Nc2nnc(-c3ccccc3)cc21,45.3% (active)
19,C[C@H](CO)N1C[C@H](C)[C@@H](CN(C)Cc2ccccc2)OCCCC[C@H](C)Oc2ccc(NC(=O)Cc3ccccc3)cc2C1=O,1.95%
20,Cc1csc(NC(=O)CN2CCCCCC2)n1,-1.61%
21,Cc1ccc(CNC(=O)C(=O)c2cn(CC(=O)N3CCOCC3)c3ccccc23)cc1,20.4%

row,SMILES,reporter increase
1,COc1ccc(NC(=O)Nc2ccc3c(c2)C(=O)N([C@H](C)CO)C[C@@H](C)[C@H](CN(C)C(=O)Cc2ccccc2)OCCCC[C@H](C)O3)cc1,15.2%
2,C[C@H](CO)N1C[C@H](C)[C@H](CN(C)Cc2ccncc2)Oc2ccc(N(C)C)cc2C1=O,-1.91%
3,Cc1nnc(NC(=O)c2ccc3nccnc3c2)s1,16.2%
4,C[C@@H](O)C#Cc1ccc([C@H]2[C@H](CO)N3CCCCN(C(=O)c4ccc5c(c4)OCO5)C[C@@H]23)cc1,-3.75%
5,O=C(CC1CC1)N1CC[C@@H]2[C@@H](CO)Nc3ccc(-c4ccccc4)cc3[C@@H]21,-5.1%
6,CCCNC(=O)N(C)C[C@H]1Oc2ncc(C#C[C@@H](C)O)cc2C(=O)N([C@@H](C)CO)C[C@@H]1C,-6.34%
7,Cc1cccc(NC(=O)Cc2ccc(Br)cc2)n1,44.9% (active)
8,CC(C)c1ccc(S(=O)(=O)NC2CCCC2)cc1,1.91%
9,Cc1ccc(-c2cc(=O)c3ccc(F)cc3[nH]2)cc1,47.2% (active)
10,O=C(CCc1ccccc1F)N1CCN(c2ccccc2)CC1,1.91%
11,Cc1cccc(-c2nc3ccc(C(=O)NCCN4CCN(C)CC4)cc3nc2-c2cccc(C)c2)c1,-7.08%
12,COc1ccc(NC(=O)Nc2ccc3nsnc3c2)cc1,100% (active)
13,C[C@H]1CN([C@@H](C)CO)C(=O)c2cc(C#CC(C)(C)O)cnc2O[C@H]1CN(C)C(=O)CC1CC1,2.32%
14,CCCC(=O)Nc1ccc2c(c1)C(=O)N(C)C[C@@H](OC)[C@@H](C)CN(C(=O)CC)[C@H](C)CO2,-1.94%
15,COC(=O)CCC(=O)N1CCCC(CO)(Cc2ccccc2)C1 (stereo unspecified),88.3% (active)
16,C[C@@H]1CN([C@H](C)CO)C(=O)c2cc(NC(=O)Cn3cnnn3)ccc2O[C@@H]1CN(C)CC1CC1,-4.62%
17,C[C@@H]1CCCCO[C@H](CN(C)S(=O)(=O)c2cn(C)cn2)[C@H](C)CN([C@H](C)CO)C(=O)c2cc(N(C)C)ccc2O1,-3.59%
18,Clc1cccc(Cl)c1Cn1nnc(-c2cccs2)n1,69.1% (active)
